# Source: PubChem (National Center for Advancing Translational Sciences (NCATS))
# KDM4E inh: qHTS Assay for Inhibitors of Human Jumonji Domain Containing 2E (JMJD2E) | Potency, µM (doses to about 57.1 µM), for the others: top-dose activity change, negative = inhibition, most hits filed as inhibitors | 230,000 tested, 1.6% active | AID 2147, 2009 | JMJD2E catalytic domain, FDH-coupled NADH fluorescence (FDH is formaldehyde dehydrogenase) | Lysine-specific demethylase 4E (Homo sapiens), B2RXH2; active means well fitted inhibition curve with a large enough effect, not every such curve was filed as active; inconclusive means small, poorly fitted or top-dose-only effect, or another doubt; inactive means no such curve, though single readings can be large or run the other way;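 further: potency means the concentration at half of the fitted maximal effect; 0% = wells with enzyme and -100% = buffer wells without enzyme; nearly all actives have a fitted effect of over 50% in size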
# Target sequence (B2RXH2 1-337 limits assumed): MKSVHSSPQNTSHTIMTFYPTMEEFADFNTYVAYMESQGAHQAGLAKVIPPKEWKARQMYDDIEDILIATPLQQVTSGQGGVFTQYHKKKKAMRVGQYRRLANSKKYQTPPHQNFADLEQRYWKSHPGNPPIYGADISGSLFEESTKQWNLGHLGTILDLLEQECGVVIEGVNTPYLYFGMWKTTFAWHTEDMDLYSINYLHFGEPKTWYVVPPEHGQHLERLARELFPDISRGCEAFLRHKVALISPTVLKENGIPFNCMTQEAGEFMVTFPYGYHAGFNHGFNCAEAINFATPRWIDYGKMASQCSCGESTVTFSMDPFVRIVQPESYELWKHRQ
# miR-21 act: qHTS Assay for Modulators of miRNAs and/orActivators of miR-21; HeLa miR-21 FLuc reporter, luciferase, 48 h; Potency, µM (titrated, usually from 38.3 µM), for inactives: top-dose activity change, positive = activation, most hits filed as activators; 340,000 tested, under 10 active; AID 2288, 2010;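 further: % of control where 0% means no effect; miR-21 action dims this reporter so a rising signal means less miR-21 action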
#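 Using DMEM plus 10% FBS, HeLa miR-21-FLuc cells are incubated with test compounds (final up to about 40uM) for 48 hours; firefly luciferase signal is then imaged following reagent-mediated lysis.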
# ALDH1A1 inh: qHTS Assay for Inhibitors of Aldehyde Dehydrogenase 1 (ALDH1A1). Purified ALDH1A1, NADH fluorescence, propionaldehyde substrate. Potency, µM (top dose mostly 75.3 µM), inactives show at the highest dose activity, negative = inhibition, most hits filed as inhibitors. Aldehyde dehydrogenase 1A1 (Homo sapiens), P00352. 220,000 tested, 7.3% active; active means well fitted inhibition curve with a large enough effect, not every such curve was filed as active; inconclusive means small, poorly fitted or top-dose-only effect, or another doubt; inactive means no such curve, though single readings can be large or run the other way;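 further: potency means the concentration at half of the fitted maximal effect; plate controls were no enzyme wells and a reference inhibitor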
# G9a inh: qHTS Assay for Inhibitors of Histone Lysine Methyltransferase G9a; Histone-lysine N-methyltransferase EHMT2 (Homo sapiens), Q96KQ7; G9a H3K9 monomethylation, AlphaScreen, 2 h; Potency, µM (top dose mostly 102 µM), for the others: top-dose activity, negative = inhibition, actives largely listed as inhibitors; 350,000 tested, 8.8% active; AID 504332, 2011; further: potency means the concentration at half of the fitted maximal effect; on the % scale 0 is the no-effect control and ±100 the full control effect; nearly all actives have a fitted effect of over 75% in size
# Target sequence (Q96KQ7 913-1193 limits assumed): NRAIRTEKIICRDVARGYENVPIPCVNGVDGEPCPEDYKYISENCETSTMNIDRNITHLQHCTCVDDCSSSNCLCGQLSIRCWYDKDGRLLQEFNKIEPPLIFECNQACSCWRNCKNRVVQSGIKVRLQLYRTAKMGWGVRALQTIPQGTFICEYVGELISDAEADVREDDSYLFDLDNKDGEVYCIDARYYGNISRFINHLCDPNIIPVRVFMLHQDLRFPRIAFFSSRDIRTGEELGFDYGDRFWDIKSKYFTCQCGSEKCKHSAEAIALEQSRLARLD
#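 Methyltransferase reactions run at room temperature for 2 h (20 nM enzyme, 500 nM biotin-H3K9 peptide, 20 uM SAM) after a 15 min compound preincubation; product detected by AlphaScreen beads and anti-H3K9me1 antibody.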
# Sfp PPTase inh: qHTS Assay for Inhibitors of Bacillus subtilis Sfp phosphopantetheinyl transferase (PPTase) | Biochemical Sfp PPTase activity, qHTS | Potency, µM, for the others: largest response in the series, negative = inhibition, usual class: inhibitors | AID 1490, 2009 | 310,000 tested, 3.5% active | 4'-phosphopantetheinyl transferase ffp (Bacillus subtilis), Q9F4F7;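 further: the enzyme is Sfp with the accession as filed and its product quenches rhodamine fluorescence; potency means the concentration at half of the fitted maximal effect; 0% = enzyme reaction without inhibitor and -100% = no enzyme wells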
#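 Reaction rates are the 30-min fluorescence difference (ex 525, em 598 nm) in wells containing 15 nM Sfp, 5 uM rhodamine-CoA and 12.5 uM BHQ-2-YbbR at pH 7.6 with 10 mM MgCl2.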
# Lamin A splicing: qHTS Assay for Modulators of Lamin A Splicing | HeLa LMNA splicing GFP/RFP minigene ratio, 48 h | Potency, µM (titrated, usually from 46.1 µM), for inactives: at the highest dose ratio change, negative = inhibition, actives largely listed as inhibitors | 200,000 tested, 0.01% active | AID 1487, 2009; active means well fitted inhibition curve with a large enough effect in the signal ratio, with a control signal flat, not every such curve was filed as active; inconclusive means small, poorly fitted or top-dose-only effect, or effect the other way, or a change in a side signal; the % refers to the signal ratio; further: potency means the concentration at half of the fitted maximal effect; on the % scale 0 is the no-effect control and ±100 the full control effect
#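 S3 HeLa cells stably expressing lamin A-EGFP splicing minigene plus DsRed2, 600 cells/well, 48 h compound exposure at 37C. Laser-scanning cytometry; analysed as GFP (500-530 nm)/RFP (575-640 nm) total intensity ratio; 0.5% DMSO vehicle.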
# Active calls of the source: *; ? = inconclusive; nt = no result given; [ ] = remark or other dose. Most compounds without a hit are left out; they make up all but 13% or so of the library. Unless noted, the call rests on the fitted dose curve; in most records, active means well fitted curve in the direction sought with a large enough effect; inconclusive means small, poorly fitted or top-dose-only effect, or another doubt; inactive means no such curve, though single readings can be large; an effect the other way counts as inactive or inconclusive.
SMILES,KDM4E inh,miR-21 act,ALDH1A1 inh,G9a inh,Sfp PPTase inh,Lamin A splicing
Cc1[nH]n(-c2ccc(Cl)cc2)c(=O)c1C=Nc1ccc(S(=O)(=O)N2CCOCC2)cc1,-2%,-17%,-12%,50µM*,23%,?
CCc1nn(CC(=O)Nc2ccc(NC(C)=O)cc2)c(=O)c2cc3sccc3n12,nt,-8%,nt,-33%[59 µM],nt,nt
COc1ccc2[nH]cc(CCNc3cc(-c4cccc(C#N)c4)ncn3)c2c1,nt,nt,?,-29%[0.501 µM],-9%,?
COc1ccc(N2CCN(S(=O)(=O)c3ccc(C4CCCCC4)cc3)CC2)cc1,nt,2%,nt,-36%[59 µM],nt,nt
Cc1ccc(/C=C/C(=O)c2ccc(C)cc2)cc1,3%,-18%,-11%,8%[59 µM],-3%,-2%
CCCCOC(=O)CNc1n[nH]c(=S)[nH]c1=O,4%,-3%,?,-3%[12.7 µM],56µM*,22%
COc1ccc(/C=N/Nc2ccccn2)cc1O,1%,-68%,nt,nt,50µM*,nt
C=C1CCN(C(Cc2ccccc2)C(=O)NCc2ccc(Cl)c(Cl)c2)S(=O)(=O)c2ccccc21 (stereo not given),nt,nt,nt,nt,-18%,nt
CCc1nc(N2CCN(C(C)=O)CC2)c2c3c(sc2n1)CC(C(C)(C)C)CC3 (stereo not given),nt,-5%,nt,-20%,-22%,nt
COc1ccc(OC)c(N/C(C)=C/C(=O)c2ccncc2)c1,nt,-3%,nt,40µM*,2%,nt
O=C(Nc1ccc(Cl)cc1C(F)(F)F)c1cc(S(=O)(=O)N2CCOCC2)ccc1F,nt,3%,nt,2%[59 µM],nt,-9%[46 µM]
Cc1ccc(NC(=O)c2cc(N3C(=O)C4CCCCC4C3=O)ccc2N2CCOCC2)cc1 (stereo not given),2%,-8%,22µM*,nt,5%,1%[46 µM]
CCOC(=O)/C(=N/Nc1ccc(C)cc1)S(=O)(=O)c1ccc(Cl)cc1,-2%,-15%,?,14µM*,-8%,-24%
O=C(COC(=O)C1(c2ccc(F)cc2)CCCC1)NCc1ccco1,-9%,2%,-8%,?,56µM*,2%[9.22 µM]
CCN(CC)c1ccc(NC(=O)CSc2ccsc2[N+](=O)[O-])c(C)c1,3%,-1%,15µM*,?,-27%,?
C=CCN(CC=C)CCOc1ccccc1F,-1%,-2%,?,7.1µM*,?,?
COc1ccc(NC(=O)CSc2nc3c(cc2C#N)CN(C)CC3)cc1,-4%,-9%,?,11µM*,10%,?
CCN1C(=O)/C(=C/c2cn(C)nc2C)SC1=S,-3%,-2%,4µM*,-26%[59 µM],-7%,8%
Cc1cc(C2=NNC(=NC3CCCCC3)SC2)c(C)n1-c1c(C)n(C)n(-c2ccccc2)c1=O,-5%,-6%,?,-25%[59 µM],?,?
Cc1nc2c3cc(F)ccc3n(Cc3ccc(F)cc3)c2s1,-14%,11%,-10%,?,?,-27%
CCOC(=O)/C(C#N)=C/c1c(N2CCN(CC)CC2)nc2c(C)cccn2c1=O,nt,-2%,nt,?,8%,nt
CCOc1ccc(S(=O)(=O)N2CN3CCN(C3)C2)cc1,nt,-3%,nt,5%,6%,nt
Cc1nc(SCC(=O)O)c(C#N)c2c1CCCC2,-6%,-6%,nt,50µM*,-4%,nt
Clc1ccc(-n2ncc3c(NCc4cccs4)ncnc32)cc1,7%,24%,1.6µM*,3%[59 µM],12%,?
Nc1ccc(C(=O)Oc2ccccc2)c(O)c1,-1%,nt,1%,32%[59 µM],12%,?
SMILES,KDM4E inh,miR-21 act,ALDH1A1 inh,G9a inh,Sfp PPTase inh,Lamin A splicing
COc1ccc(NCc2cccnc2)cc1,nt,-1%,nt,nt,4%,nt
CCCCN(CCCC)CCNC(=O)Cn1nc(CC)n2c(cc3sc(C)cc32)c1=O,nt,6%,nt,-10%[59 µM],nt,nt
CC(=O)c1cc(CN2CCC(N3CCC(C(=O)N4CCCC4)CC3)CC2)cs1,-9%,-9%,-9%,11µM*,22µM*,nt
COc1ccc(CN2CCCCCC2)c(C)c1C,6%,0%,?,8.9µM*,-13%,-14%
CCCCNC(=O)C(CC)Sc1nc2sc(C(=O)OC)c(C)c2c(=O)n1N (stereo not given),?,-7%,?,5%[0.0925 µM],50µM*,8%
Cc1ccc2cc(C(c3nnnn3C3CCCC3)N(Cc3ccccc3)Cc3ccco3)c(=O)[nH]c2c1 (stereo not given),?,1%,?,?,?,2%
O=c1oc2c(CN3CCOCC3)c(O)ccc2c2c1CCCC2,?,-21%,?,?,-1%,-4%
COC(=O)c1cccc(NC(=O)c2cc(OC)c(OC)c(OC)c2Br)c1,-6%,5%,40µM*,-39%[59 µM],5%,-13%
Cc1cc(C)c(OCCCCNCc2ccccc2)c(Cl)c1,-13%,0%,-3%,35%[0.501 µM],-15%,-2%[0.0737 µM]
CCc1nnc(NS(=O)(=O)c2ccc(N=Cc3c(C)[nH]n(-c4ccc(Cl)cc4)c3=O)cc2)s1,-17%,-19%,?,-8%[59 µM],11%,-4%
Cc1ccccc1-c1noc(-c2cccnc2N2CCN(c3ccccc3)CC2)n1,nt,15%,nt,-43%[59 µM],nt,nt
CCN1CCN(c2cc(C)c3cc(NC(=S)N4CCN(c5ccccc5F)CC4)ccc3n2)CC1,?,3%,13µM*,45µM*,-6%,nt
COc1ccc(N2CCN(c3ccc(NC(=O)NN)cc3)CC2)cc1,nt,-1%,nt,45µM*,11%,nt
COc1ccc(Cl)cc1N(C)C(=O)Cn1cnc2sc(C)c(S(=O)(=O)N3CCN(c4ncccn4)CC3)c2c1=O,nt,-7%,nt,?,nt,nt
Cc1cccc2c(N)c3c(nc12)N(C)CC3,nt,12%,nt,50µM*,-9%,nt
Cc1c(C2=CCN(S(=O)(=O)c3ccc(Br)cc3)CC2)c2ccccc2n1C,16µM*,0%,-14%,40µM*,-21%,5%
Cc1ccc(C)n1-n1cnc2sc(-c3ccccc3)cc2c1=O,-14%,-5%,?,16%[12.7 µM],-1%,?
O=C(NCc1ccco1)c1cnc2n(c1=O)CCS2,1%,1%,-3%,50µM*,4%,-2%
